The values below come from PubChem BioAssay (NCI).

Some test systems named below: SK-MEL-2 melanoma; SN12C renal; UO-31 renal; TK-10 renal; ACHN renal; CAKI-1 renal; CCRF-CEM leukemia; MOLT-4 leukemia; RPMI-8226 leukemia; OVCAR-8 ovarian; OVCAR-5 ovarian; OVCAR-4 ovarian; IGROV1 ovarian; OVCAR-3 ovarian; HS 578T breast; NCI/ADR-RES ovarian; A498 renal; SR leukemia; SK-OV-3 ovarian; EKVX NSCLC.
Common to all, as to assay: NCI-60 one-dose screen, 48 h (100 = growth as untreated, 0 = no growth, -100 = all killed)
Common to all, as to details: 10 µM unless noted

About 83,000 compounds went through this panel and 20% of them were active in at least one assay; those are over-represented in the sample as a whole.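 Single-concentration screen, 48 h exposure, 96-well plates. Endpoint: percent growth. Below 10 = active.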 A number with no mark means an inactive call. Activity calls are given as the source filed them.

Turning to `Cc1ccc(S(=O)(=O)N(CC[C@@H]2C[C@H]2c2cc3ccccc3o2)C(=O)NC2CCCCC2)cc1`, the growth was 101% in the test with SK-MEL-2 melanoma; 100% in the test with SN12C renal; 75.9% with UO-31 renal; 106% with TK-10 renal; 96.9% in the test on ACHN renal; 80.1% in the test on CAKI-1 renal. The growth in the test on CCRF-CEM leukemia was 118%; with MOLT-4 leukemia, 94.7%; with RPMI-8226 leukemia, 107%; in the test with OVCAR-8 ovarian, 98.8%; in the test on OVCAR-5 ovarian it was 95.7%; in the test with OVCAR-4 ovarian, 93%. Moreover, the growth is 95.8% in the test with IGROV1 ovarian, 104% with OVCAR-3 ovarian, 89.8% in the test on HS 578T breast and 86.9% with NCI/ADR-RES ovarian.
Consider `NC(=S)N/N=C/C(=O)O`, for which the growth in the test on SK-MEL-2 melanoma was 85.3%; in the test on UO-31 renal it was 38.8%; with TK-10 renal, 111%; in the test on ACHN renal it was 91.2%; with CAKI-1 renal it was 88.5%; in the test with A498 renal it was 80.3%. Further, the growth in the test on CCRF-CEM leukemia is 24.3%; in the test with MOLT-4 leukemia, 44%; in the test on SR leukemia it was 62.9%; with RPMI-8226 leukemia, 48.1%; in the test with OVCAR-8 ovarian, 81.9%; in the test on OVCAR-5 ovarian, 102%. Moreover, the growth in the test with OVCAR-4 ovarian is 75.3%; with SK-OV-3 ovarian, 108%; in the test on IGROV1 ovarian, -32.7% (active); in the test with OVCAR-3 ovarian, 26.1%; with NCI/ADR-RES ovarian, 88.7%.
Regarding `CCNCCNc1cc(-c2ccc(C(=O)OC)cc2)c(C#N)c2nc3ccccc3n12`, the growth in the test on EKVX NSCLC is 84.8%; in the test with SN12C renal, 67.4%; in the test on UO-31 renal it was -11.3% (active); with TK-10 renal, 87.3%; in the test with ACHN renal, 36.4%; in the test on CAKI-1 renal, 58.2%. Further, the growth in the test with A498 renal is 81.9%; in the test on CCRF-CEM leukemia, -3.88% (active); in the test with MOLT-4 leukemia, 28.3%; in the test on SR leukemia, -7.47% (active); with RPMI-8226 leukemia, 20.8%; in the test with OVCAR-8 ovarian, 31.5%. In addition, the growth is 102% with OVCAR-5 ovarian; -19.2% (active) in the test with OVCAR-4 ovarian; 81.7% with SK-OV-3 ovarian; 53.5% with IGROV1 ovarian; -57% (active) with OVCAR-3 ovarian; 59.3% with HS 578T breast. In addition, in the test on NCI/ADR-RES ovarian, the growth was 57%.
Consider `O=C(O)CC1Sc2ccccc2NC1=O` (stereo unspecified), for which the growth with EKVX NSCLC is 113%; with SN12C renal, 102%; in the test on UO-31 renal it was 86.3%; with TK-10 renal, 149%; in the test on ACHN renal, 95.5%; in the test on CAKI-1 renal it was 72.8%. The growth in the test with A498 renal is 124%; in the test on CCRF-CEM leukemia it was 107%; in the test on MOLT-4 leukemia it was 92.5%; in the test on SR leukemia, 61.1%; in the test with RPMI-8226 leukemia, 96%; in the test with OVCAR-5 ovarian, 83.9%. The growth in the test on OVCAR-4 ovarian is 128%; in the test on SK-OV-3 ovarian, 106%; with IGROV1 ovarian, 93.6%; with OVCAR-3 ovarian, 110%; in the test on HS 578T breast, 133%; with NCI/ADR-RES ovarian, 88.2%.
As to `N[C@@H]1CCC[C@H]1NCCCCN1C(=O)c2cccc3cccc(c23)C1=O`, the growth with EKVX NSCLC is 85.6%; in the test on SN12C renal it was 73.7%; in the test with UO-31 renal, 56.2%; with TK-10 renal it was 76.6%; with CAKI-1 renal, 81.3%; in the test with A498 renal, 34.8%. Besides, the growth with CCRF-CEM leukemia was 98.4%; with MOLT-4 leukemia, 30.8%; in the test on SR leukemia, 18.1%; in the test with RPMI-8226 leukemia it was 77.7%; in the test with OVCAR-8 ovarian, 45%; with OVCAR-5 ovarian, 80.9%. Also, the growth in the test on OVCAR-4 ovarian was 47.2%; in the test with SK-OV-3 ovarian it was 96.9%; with IGROV1 ovarian it was 59.9%; in the test on OVCAR-3 ovarian, 69.9%; with HS 578T breast it was 71.8%; with NCI/ADR-RES ovarian, 82.4%.
With `COc1cc(/C=C2\C=C(c3ccccc3)N(CCc3ccccc3)C2=O)cc(OC)c1OC`, the growth in the test with EKVX NSCLC is 69.2%; in the test with SN12C renal, 82%; with UO-31 renal, 69.2%; in the test on TK-10 renal, 81.9%; in the test on CAKI-1 renal, 80.1%; in the test on A498 renal, 34.2%. The growth in the test on CCRF-CEM leukemia is 100%; in the test on MOLT-4 leukemia, 94.8%; with SR leukemia, 85.5%; in the test on RPMI-8226 leukemia, 83.3%; in the test with OVCAR-8 ovarian, 38.5%; in the test with OVCAR-5 ovarian, 105%. Also, the growth was 33.4% with OVCAR-4 ovarian; 62.9% in the test with SK-OV-3 ovarian; 83.1% with IGROV1 ovarian; 87.7% with OVCAR-3 ovarian; 23.2% in the test on HS 578T breast; 66.8% in the test on NCI/ADR-RES ovarian.
Take `OC(COc1cccc2ccccc12)CN1CCN(c2ccccc2)CC1` (stereo unspecified): the growth was 103% with EKVX NSCLC; 98.7% in the test with SN12C renal; 82.2% with UO-31 renal; 104% in the test with TK-10 renal; 104% in the test with ACHN renal; 47% in the test with CAKI-1 renal. The growth with A498 renal was 95.5%; in the test on MOLT-4 leukemia, 107%; in the test on SR leukemia, 130%; in the test with OVCAR-8 ovarian, 100%; in the test with OVCAR-5 ovarian, 102%; with OVCAR-4 ovarian, 91.9%. Besides, the growth in the test on SK-OV-3 ovarian is 93.7%; with IGROV1 ovarian, 122%; with OVCAR-3 ovarian, 105%; in the test with HS 578T breast, 107%; with NCI/ADR-RES ovarian, 98%.
With `Clc1ccc(-c2nnc(Cn3ccnc3)o2)cc1`, the growth in the test on EKVX NSCLC is 104%; in the test on SN12C renal, 90.1%; in the test with UO-31 renal, 87%; in the test with TK-10 renal, 128%; in the test with ACHN renal, 98.9%; in the test with CAKI-1 renal, 82.3%. In addition, the growth with A498 renal was 96.1%; with CCRF-CEM leukemia it was 107%; in the test with MOLT-4 leukemia, 96.5%; in the test with SR leukemia, 94.3%; with RPMI-8226 leukemia, 112%; with OVCAR-5 ovarian, 96.2%. Also, the growth in the test on OVCAR-4 ovarian is 102%; in the test on SK-OV-3 ovarian, 107%; with IGROV1 ovarian it was 108%; in the test with OVCAR-3 ovarian it was 116%; in the test on HS 578T breast, 95.1%; in the test with NCI/ADR-RES ovarian, 106%.
